Among the test systems are NCI-H23 lung; NCI-H226 lung; NCI-H322M lung; HOP-62 NSCLC; HOP-92 NSCLC; NCI-H522 lung; A549/ATCC NSCLC; 786-0 renal; COLO 205 colon; DU-145 prostate; K-562 leukemia; MALME-3M melanoma; MDA-MB-231 breast; RXF 393 renal; SF-268 CNS; SF-295 CNS; SF-539 CNS; UACC-257 melanoma; M14 melanoma; NCI-H460 lung.
What all share (assay): NCI-60 one-dose screen, 48 h (100 = growth as untreated, 0 = no growth, -100 = all killed)
Common to all, as to conditions: 10 µM unless noted

The panel holds about 83,000 compounds, 20% with a hit somewhere; the sample as a whole holds those more often.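 Percent growth is the endpoint: 0 to 100 indicates growth inhibition (40 means 60% inhibition), 0 means no net growth, and negative values indicate cell death.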 Unmarked numbers belong to inactive results. Calls of active or inactive are those of the source. How the source made its calls: active means growth percent below 10; inactive means the rest.

In the case of `O=C(O)c1ccc(-c2nn(-c3ccc(C(=O)O)cc3)cc2/C=N/Nc2c(F)c(F)cc(F)c2F)cc1`, the growth with NCI-H23 lung is 96%; in the assay on NCI-H226 lung it was 103%; in the assay on NCI-H322M lung, 99.9%; with HOP-62 NSCLC it was 99%; with HOP-92 NSCLC it was 115%; in the assay on NCI-H522 lung, 89.2%. The growth is 97.7% in the assay with A549/ATCC NSCLC; 112% with 786-0 renal; 111% in the assay on COLO 205 colon; 105% in the assay on DU-145 prostate; 105% with K-562 leukemia; 93.7% in the assay on MALME-3M melanoma. Further, the growth in the assay with MDA-MB-231 breast is 105%; in the assay on RXF 393 renal, 112%; in the assay on SF-268 CNS, 93.2%; with SF-295 CNS it was 102%; in the assay on SF-539 CNS, 102%; with UACC-257 melanoma, 95.7%. For the same compound, in the assay on M14 melanoma, the growth is 96.6%.
As for `CCOC(=O)C1=C(N)Oc2cc(OC)ccc2C1c1ccc(F)c(F)c1` (stereo not drawn), the growth in the assay on NCI-H23 lung is 45.1%; in the assay on NCI-H226 lung, 68%; in the assay with NCI-H322M lung, 46.8%; in the assay on HOP-62 NSCLC, 37.7%; in the assay on HOP-92 NSCLC it was 73.6%; in the assay on NCI-H522 lung, -6.42% (active). For the same compound, the growth with A549/ATCC NSCLC was 42.1%; in the assay with 786-0 renal, 33.1%; in the assay on COLO 205 colon, 25.2%; in the assay on DU-145 prostate it was 37.7%; with K-562 leukemia, 11.2%; in the assay with MALME-3M melanoma, 59.3%. Moreover, the growth with MDA-MB-231 breast was 47.4%; in the assay on RXF 393 renal, -9.59% (active); with SF-268 CNS, 51.3%; with SF-295 CNS it was 17.7%; in the assay with SF-539 CNS, 17.8%; in the assay on UACC-257 melanoma, 53.4%. In addition, the growth with M14 melanoma was 18%.
Consider `Cc1cn(-c2nc3c(c(NCc4ccccc4)n2)COCC3)c2cccc(C(N)=O)c12`, for which the growth is 58.8% [0.5 µM] in the assay on NCI-H23 lung; 56.4% [0.5 µM] with NCI-H226 lung; 98.8% [0.5 µM] in the assay on NCI-H322M lung; 76.3% [0.5 µM] in the assay with HOP-62 NSCLC; 87.7% [0.5 µM] with HOP-92 NSCLC; 69.5% [0.5 µM] in the assay on NCI-H522 lung. The growth is 84% [0.5 µM] with A549/ATCC NSCLC; 40.9% [0.5 µM] in the assay on 786-0 renal; 87.8% [0.5 µM] with COLO 205 colon; 87.6% [0.5 µM] with DU-145 prostate; 82.9% [0.5 µM] in the assay with MALME-3M melanoma; 58.5% [0.5 µM] in the assay with MDA-MB-231 breast. For the same compound, the growth with RXF 393 renal was 43.6% [0.5 µM]; in the assay with SF-268 CNS it was 76.9% [0.5 µM]; with SF-295 CNS, 36.1% [0.5 µM]; with SF-539 CNS it was 84.6% [0.5 µM]; with UACC-257 melanoma it was 68.1% [0.5 µM]; in the assay with M14 melanoma it was 55.2% [0.5 µM].
`CCCCN(CCCC)c1ccc(C(=N)c2ccc(N(C)C)cc2)cc1`: the growth in the assay on NCI-H23 lung was -46.1% (active); in the assay on NCI-H226 lung, -46.4% (active); in the assay with NCI-H322M lung, -32% (active); in the assay on HOP-62 NSCLC it was -84% (active); in the assay on HOP-92 NSCLC it was -32.7% (active); with NCI-H522 lung, -66.1% (active). Moreover, the growth with A549/ATCC NSCLC was 3.26% (active); with 786-0 renal it was -84.4% (active); with DU-145 prostate, -21% (active); in the assay with K-562 leukemia it was -30.9% (active); in the assay with MALME-3M melanoma it was -81.6% (active); with MDA-MB-231 breast, -76.7% (active). For the same compound, the growth is -75% (active) in the assay on RXF 393 renal; -21.8% (active) with SF-268 CNS; -72.1% (active) with SF-295 CNS; -89.1% (active) with SF-539 CNS; -62.8% (active) in the assay on UACC-257 melanoma; -93.3% (active) with M14 melanoma.
On to `CC1=C[S+](c2ccccc2)c2cccc3cc4ccccc4c1c23` (stereo not drawn), for which the growth in the assay with NCI-H23 lung was 5.3% (active); with NCI-H226 lung it was -21.7% (active); in the assay with NCI-H322M lung, 21.5%; in the assay on HOP-62 NSCLC, -42.6% (active); with HOP-92 NSCLC, -59.6% (active); in the assay with NCI-H522 lung, -95.7% (active). Further, the growth with A549/ATCC NSCLC is -8.79% (active); in the assay with 786-0 renal it was -80% (active); in the assay on COLO 205 colon it was -89.5% (active); with DU-145 prostate, -10.8% (active); in the assay with K-562 leukemia it was -27.2% (active); in the assay on MALME-3M melanoma it was -41.2% (active). Also, the growth in the assay on MDA-MB-231 breast is -10.4% (active); with SF-268 CNS, -38.7% (active); in the assay with SF-295 CNS, -0.638% (active); in the assay with SF-539 CNS it was -88.2% (active); in the assay on UACC-257 melanoma, -88.8% (active); in the assay on M14 melanoma it was -64.4% (active).
Regarding `Cc1[nH]n(C(=O)c2ccncc2)c(=O)c1N=Nc1ccc(S(=O)(=O)Nc2ccncn2)cc1`, the growth was 100% in the assay on NCI-H23 lung; 90% in the assay with NCI-H226 lung; 115% in the assay on NCI-H322M lung; 76.6% in the assay with HOP-62 NSCLC; 115% with NCI-H460 lung; 54.7% in the assay on HOP-92 NSCLC. The growth in the assay with NCI-H522 lung is 102%; with A549/ATCC NSCLC, 18.9%; in the assay on COLO 205 colon, 127%; in the assay on DU-145 prostate, 126%; with K-562 leukemia it was 55.3%; in the assay on MALME-3M melanoma, 124%. Besides, the growth in the assay on MDA-MB-231 breast was 103%; with SF-268 CNS, 95.5%; in the assay on SF-295 CNS, 134%; in the assay on SF-539 CNS it was 107%; in the assay with UACC-257 melanoma, -1.41% (active); with M14 melanoma it was 106%.
In the case of `O=C(Nc1ccc(-n2ccc3c(NC(=O)c4ccccc4)ncnc32)cc1)Nc1cccc(Cl)c1Cl`, the growth in the assay on NCI-H23 lung is -13.7% (active); in the assay with NCI-H226 lung, -37.6% (active); in the assay with NCI-H322M lung, 43.9%; in the assay on HOP-62 NSCLC, -32% (active); in the assay with HOP-92 NSCLC, -21.1% (active); in the assay with NCI-H522 lung it was -31.6% (active). Moreover, the growth is -69.6% (active) in the assay on A549/ATCC NSCLC; 6.42% (active) in the assay on 786-0 renal; 15.9% in the assay on COLO 205 colon; 1.29% (active) in the assay on DU-145 prostate; 12.5% with K-562 leukemia; 2.21% (active) with MALME-3M melanoma. In addition, the growth in the assay on MDA-MB-231 breast is -9.33% (active); in the assay with RXF 393 renal, -76.1% (active); in the assay on SF-268 CNS, -26.8% (active); with SF-295 CNS, -47.9% (active); with SF-539 CNS, -10.4% (active); in the assay with UACC-257 melanoma it was 12.2%. Besides, in the assay with M14 melanoma, the growth is -6.74% (active).
Regarding `COc1cccc(C2CC(c3cc(OC)c(OC)c(OC)c3)=NN2)c1` (stereo not drawn), the growth in the assay with NCI-H23 lung was 89.6%; in the assay on NCI-H226 lung, 91.7%; in the assay with NCI-H322M lung it was 99.6%; in the assay on HOP-62 NSCLC, 83%; in the assay on HOP-92 NSCLC, 80%; with NCI-H522 lung it was 80.3%. The growth was 84.4% in the assay with A549/ATCC NSCLC; 86.9% in the assay with 786-0 renal; 106% in the assay with COLO 205 colon; 104% with DU-145 prostate; 14.5% in the assay with K-562 leukemia; 91.6% in the assay with MALME-3M melanoma. The growth with MDA-MB-231 breast was 98%; in the assay with RXF 393 renal, 83.8%; in the assay with SF-268 CNS, 93%; with SF-295 CNS, 81.8%; in the assay on SF-539 CNS it was 92.2%; with UACC-257 melanoma, 99.4%. The growth in the assay on M14 melanoma was 83%.

The record behind these values is PubChem BioAssay (NCI).
